Among all 340,000 compounds or so, fewer than 10 were called active. Calls follow the shape of the dose curve; as a rule, active = well fitted inhibition curve with a large enough effect in the main read-out, with a control signal flat (not every such curve was filed as active); inconclusive = small, poorly fitted or top-dose-only effect, or effect the other way, or a change in a side signal; inactive = no such curve, though single readings can be large or run the other way. These entries were drawn from the full list.
Target: Tumor susceptibility gene 101 protein (Homo sapiens) (UniProt Q99816)
Assay: qHTS Assay for Iinhibitors of HIV-1 Budding by Blocking the Interaction of PTAP/TSG101; also: % of control where 0% means no effect
Conditions: Fluorescence polarization, FITC-PTAP peptide / Tsg101 binding; series mostly up to 115 µM; activity change, negative = inhibition: at the top concentration
Source text: NIH Molecular Libraries Probe Production Network [MLPCN] NIH Chemical Genomics Center [NCGC] MLPCN Grant: 1 R03 MH087464-01A1 PI Name: Dr. Eric Freed, NCI NCGC Assay Overview: Stages of the HIV-1 replication cycle, specifically virus assembly and release, provide underexploited targets for the development of novel antiviral inhibitors. The late stages of HIV-1 replication are mediated by the Gag precursor protein, Pr55Gag. Expression of Pr55Gag is both necessary and sufficient for the production of virus-like particles from Gag-expressing cells. The Gag protein hijacks key host proteins involved in endocytic machinery of the host cell to promote endosomal processing and viral budding. The budding process requires a direct interaction between a […] (PTAP) motif in the p6 domain of Gag and the cellular endosomal sorting protein known as Tsg101. In this way, the Gag PTAP motif promotes the host cells to recruit viral particles to the plasma membrane where the new viral particles are released, effectively turning the host cells into viral factories. A fluorescence anisotropy assay has been developed to quantitatively measure the PTAP-Tsg101 interaction which can be used to screen for inhibitors of this interaction.
NCGC Assay Protocol Summary: Two uL of the Tsg101 binding domain in buffer (10 mM HEPES pH 7.5; 0.15 M NaCl, 0.01% Tween 20; 3 mM EDTA;0.1 mM TCEP) was dispensed into Greiner black MB 1536-well plates (final concentration 10 uM). Then, 23 nL of compounds or DMSO were delivered to each well using a pin tool. Finally, 2 uL of a FITC-labeled peptide containing the PTAP motif (1) in the same buffer was dispensed (50 nM final concentration) and the binding was allowed to proceed for 20 min. at r.t. Fluorescent polarization was determined using FITC excitation and polarized emission filters on a Perkin Elmer Viewlux. Keywords: Tsg101, PTAP, Gag, HIV, fluorescent polarization, MLSMR, MLPCN, NIH Roadmap, qHTS, NCGC

Chain of Tumor susceptibility gene 101 protein (Homo sapiens) (Q99816 whole entry, looked up): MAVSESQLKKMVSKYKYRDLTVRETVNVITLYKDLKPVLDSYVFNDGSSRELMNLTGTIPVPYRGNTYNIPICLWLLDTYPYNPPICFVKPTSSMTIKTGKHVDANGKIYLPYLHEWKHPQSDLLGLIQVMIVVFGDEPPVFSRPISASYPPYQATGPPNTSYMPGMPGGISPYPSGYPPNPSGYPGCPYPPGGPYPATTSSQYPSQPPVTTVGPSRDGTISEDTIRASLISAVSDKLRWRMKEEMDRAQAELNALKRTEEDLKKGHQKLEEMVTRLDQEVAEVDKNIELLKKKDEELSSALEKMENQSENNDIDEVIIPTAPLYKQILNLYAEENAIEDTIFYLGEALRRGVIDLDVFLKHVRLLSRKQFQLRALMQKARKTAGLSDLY

Activity change, negative = inhibition, inactive:
Cc1cccc(-n2c(Cc3cc(=O)[nH]c(=O)[nH]3)nnc2SC(C)C)c1 -3.65%
Cc1ccccc1C(=O)N1CCC(C(=O)Nc2ccc(S(=O)(=O)N(C)C(C)C)cc2)CC1 -5.76%
Cc1no[n+]([O-])c1COc1ccccc1/C=C1\NC(=S)NC1=O -1.51%
Cc1coc2cc3oc(=O)c(CCC(=O)O)c(C)c3cc12 -1.58%
CC(C)Cc1nnc(N)s1 0.822%
Cc1ccc2c(c1)N(CC(=O)NCCCN1CCCCC1)C(=O)c1cccnc1O2 -3.98%
CC1CC(C)CN(C(=O)CCNC(=O)Cn2cnc3ccccc3c2=O)C1 (stereo not drawn) -3.52%
O=C(Cc1ccc(S(=O)(=O)N2CCOCC2)s1)NCCOc1ccccc1F -3.13%
O=C(COc1ccc2c(c1)CCC2)N1CCN(c2ccc(F)cc2)CC1 -4.81%
CN(C)c1ccc(Nc2c3c4c(cccc4n(C)c2=O)C(=O)c2ccccc2-3)cc1 -12.6%
CC(Cc1cccs1)NC(=O)c1cccc(Cl)c1 (stereo not drawn) -2.64%
O=C(Cc1ccc([N+](=O)[O-])cc1)NCCc1ccc2c(c1)OCO2 0.815%
CCC(CC)C(=O)Nc1c2c(nn1-c1ccc(C)cc1)CS(=O)(=O)C2 -0.386%
CCCC1(C(=O)OCC)NC(c2ccc(N(C)C)cc2)C2C(=O)N(c3ccc4c(c3)OCCO4)C(=O)C21 (stereo not drawn) -5.54%
COc1cc2c(cc1CNC[C@H]1O[C@@H](n3cnc(C(N)=O)n3)[C@H](O)[C@@H]1O)OCO2 -0.393%
COc1ccc(/C=C/C2=CC(C)(C)NC(=S)N2)c(OC)c1 -5.34%
O=C(NC1CCN(C(=S)Nc2ccc(Cl)cc2)CC1)C1CCCCC1 -2.49%
N#CC1(NC(=O)COC(=O)CSc2ccc(F)cc2)CCCCC1 -0.309%
CC(=O)c1ccc(Cc2ncc(C(F)(F)F)cc2Cl)s1 -2.94%
COc1ccc(-c2cc(C(F)(F)F)n3nc(C(=O)N4CCOCC4)c(Cl)c3n2)cc1 -1.7%
Cc1ccsc1C1C(C#N)=C(N)OC2=C1C(=O)CC(C)C2 (stereo not drawn) -6.04%
O=[N+]([O-])c1cccc(S(=O)(=O)N2CCCCCC2)c1 -4.08%
CC(C)c1ccc(S(=O)(=O)N2CCC3(CC2)OCCO3)cc1 5%
O=C(CN1C(=O)NC2(CCCC2)C1=O)NCC1CCCO1 (stereo not drawn) -0.821%
NC(=O)c1ccc(CN2CCC(Cc3ccccc3)CC2)cc1 -4.25%
O=C(N/C(=C\c1ccc(O)cc1)C(=O)N1CCCCC1)c1ccccc1 -4.56%
O=C(O)C1C2C=CC(O2)C1C(=O)NCCc1cccc(Cl)c1 (stereo not drawn) -2.45%
CC1=C(C(=O)N(C)C)C(c2ccccc2OC(F)F)NC(=O)N1 (stereo not drawn) -2.19%
Cn1c2ccc(F)cc2c2nnc(NN)nc21 -1.99%
CC(C)Oc1ccc(CCc2n[nH]c(=S)n2Cc2ccccc2)cc1 -8.46%
CCc1nnc(NC(=O)CSc2nc3ccccc3c(=O)n2CCCOC)s1 -4.64%
O=C(Nc1ccc(-n2cccn2)cc1)C1CCN(Cc2ccsc2)CC1 -0.259%
CCOC(=O)C1Nc2ccc(C(F)(F)F)cc2C2C=CCC12 (stereo not drawn) -7.44%
